# Experimental data: PMC11062922 (Nature Chemical Biology, 2023)
# Like-named read-outs stand apart in the source and are kept apart here.
# Columns and labels:
# Design in all cases: species or system human, MV4-11 + K-562 + COLO205 + SK-N-BE2 + OVCAR-8
# CSNK1E = settings: read-out: apparent Kd, n = 1
# PIK3CD = settings: read-out: apparent Kd, n = 1
# STK3 = settings: read-out: apparent Kd, n = 1
# TNIK = settings: read-out: apparent Kd, n = 1
# CDK17 = settings: read-out: apparent Kd, n = 1
# RPS6KA4 = settings: read-out: apparent Kd, n = 1
# CSNK1A1 = settings: read-out: apparent Kd, compound concentrations: 100 nM and 1000 nM (sheet 'Samples'), n = 1
# HCK = settings: read-out: apparent Kd; compound concentrations: 100 nM and 1000 nM (sheet 'Samples'), CATDS: 4.52340510871738E-2; n = 1
# SRC = settings: read-out: apparent Kd; compound concentrations: 100 nM and 1000 nM (sheet 'Samples'), CATDS: 5.0295032408805701E-2; n = 1
# RIOK2 = settings: read-out: apparent Kd, n = 1
# MAPK8 = settings: read-out: apparent Kd, n = 1
# PHKG2 = settings: read-out: apparent Kd; compound concentrations:100 nM and 1000 nM (sheet 'Samples'); n = 1
# ATM = settings: read-out: apparent Kd, compound concentrations: 100 nM and 1000 nM (sheet 'Samples'), n = 1
# PRKX = settings: read-out: apparent Kd; compound concentrations: 100 nM and 1000 nM (sheet 'Samples'), CATDS: 6.1031439007252199E-2; n = 1
# ROCK2 = settings: read-out: apparent Kd; compound concentrations: 100 nM and 1000 nM (sheet 'Samples'), CATDS: 0.12516480015121101; n = 1
# [1] = compound concentrations:100 nM and 1000 nM (sheet 'Samples')
smiles,measurement,setting,value
Cc1occc1-c1nc(N)c(OC[C@@H](N)Cc2c[nH]c3ccccc23)cc1-c1cc2c(C)n[nH]c2cn1 [GSK1660450B],potency estimated from few doses,CSNK1E; [1],144 nM
same,potency estimated from few doses,PIK3CD; [1],8.67 nM
same,potency estimated from few doses,STK3; [1],93.5 nM
same,potency estimated from few doses,TNIK; [1],696 nM
NS(=O)(=O)c1ccc(NC=C2C(=O)Nc3ccc4ncsc4c32)cc1 [GW589933X],potency estimated from few doses,"CDK17; compound concentrations: 100 nM and 1000 nM (sheet 'Samples'), CATDS: 2.5834512792532401E-2",479 nM
same,potency estimated from few doses,"CSNK1E; compound concentrations: 100 nM and 1000 nM (sheet 'Samples'), CATDS: 1.7679596648165999E-2",1500 nM
same,potency estimated from few doses,"RPS6KA4; compound concentrations: 100 nM and 1000 nM (sheet 'Samples'), CATDS: 2.5851222500782998E-2",479 nM
same,potency estimated from few doses,"STK3; compound concentrations: 100 nM and 1000 nM (sheet 'Samples'), CATDS: 3.1819272048607197E-2",295 nM
same,potency estimated from few doses,"TNIK; compound concentrations: 100 nM and 1000 nM (sheet 'Samples'), CATDS: 5.8590994029209698E-2",89.2 nM
NS(=O)(=O)c1ccc(N/N=C2\C(=O)Nc3ccc4ncccc4c32)cc1 [GW305178X],potency estimated from few doses,"CDK17; compound concentrations: 100 nM and 1000 nM (sheet 'Samples'), CATDS: 6.1858788217922803E-2",544 nM
same,potency estimated from few doses,"STK3; compound concentrations: 100 nM and 1000 nM (sheet 'Samples'), CATDS: 4.2852870715448799E-2",1580 nM
COc1ccc(Nc2nccc(NCCNC(=O)Nc3cc(C)ccc3C)n2)cc1 [GSK1379899A],potency estimated from few doses,CSNK1A1; CATDS: 3.9039606822866203E-2,2320 nM
same,potency estimated from few doses,HCK,1500 nM
same,potency estimated from few doses,"PIK3CD; compound concentrations: 100 nM and 1000 nM (sheet 'Samples'), CATDS: 0.14570623002858099",175 nM
same,potency estimated from few doses,SRC,1150 nM
CNc1nccc(-c2ccc3c(N)n[nH]c3c2)n1 [GSK2206003A],potency estimated from few doses,"RIOK2; compound concentrations: 100 nM and 1000 nM (sheet 'Samples'), CATDS: 5.2095061468969701E-2",1360 nM
NS(=O)(=O)c1ccc(N/C=C2\C(=O)Nc3ccc4ncsc4c32)cc1 [GW297361X],potency estimated from few doses,"CDK17; compound concentrations: 100 nM and 1000 nM (sheet 'Samples'), CATDS: 3.2920302363338198E-2",1410 nM
same,potency estimated from few doses,"RPS6KA4; compound concentrations: 100 nM and 1000 nM (sheet 'Samples'), CATDS: 3.5375158245813998E-2",1150 nM
same,potency estimated from few doses,"STK3; compound concentrations: 100 nM and 1000 nM (sheet 'Samples'), CATDS: 4.8533419751013301E-2",558 nM
same,potency estimated from few doses,"TNIK; compound concentrations: 100 nM and 1000 nM (sheet 'Samples'), CATDS: 3.6664419763171099E-2",1050 nM
Nc1nc(-c2ccc3c(N)n[nH]c3c2)cc(N2CCCC(NC(=O)c3ccccc3)C2)n1 (centres unmarked) [GSK2286775B],potency estimated from few doses,RIOK2; [1],1860 nM
COc1cc[nH]c1/C=C1\C(=O)Nc2ccc(F)c(C#C[C@@H](O)[C@@H](N)[C@@H](C)O)c21 [RO0283120-000],potency estimated from few doses,CDK17; [1],774 nM
same,potency estimated from few doses,MAPK8; [1],942 nM
same,potency estimated from few doses,PHKG2,669 nM
same,potency estimated from few doses,RPS6KA4; [1],421 nM
same,potency estimated from few doses,STK3; [1],680 nM
CN[C@H](C#Cc1c(F)ccc2c1/C(=C/c1[nH]ccc1OC)C(=O)N2)CO.Cl [RO0283049-001],potency estimated from few doses,"CDK17; compound concentrations: 100 nM and 1000 nM (sheet 'Samples'), CATDS: 2.52216381525E-2",797 nM
same,potency estimated from few doses,"MAPK8; compound concentrations: 100 nM and 1000 nM (sheet 'Samples'), CATDS: 2.3865575859687099E-2",951 nM
same,potency estimated from few doses,"RPS6KA4; compound concentrations: 100 nM and 1000 nM (sheet 'Samples'), CATDS: 3.14855312856318E-2",432 nM
same,potency estimated from few doses,"STK3; compound concentrations: 100 nM and 1000 nM (sheet 'Samples'), CATDS: 2.5923871339058099E-2",733 nM
CNCC1CCn2c(c(C3=C(c4cn(C)c5ccccc45)C(=O)NC3=O)c3ccccc32)C1 (centres unmarked) [RO0318676-000],potency estimated from few doses,"CDK17; compound concentrations: 100 nM and 1000 nM (sheet 'Samples'), CATDS: 2.8092729884281801E-2",1740 nM
CC(C)N1CC(=O)N(C)c2cnc(Nc3cccc(S(=O)(=O)CCN4CCOCC4)c3)nc21 [BI00009348],potency estimated from few doses,ATM; CATDS: 0.21813144295739101,112 nM
CN(C)c1ccc2c(c1)/C(=C/Nc1ccc(S(N)(=O)=O)cc1)C(=O)N2 [GW416469X],potency estimated from few doses,"PIK3CD; compound concentrations: 100 nM and 1000 nM (sheet 'Samples'), CATDS: 0.23489654545894101",138 nM
same,potency estimated from few doses,"STK3; compound concentrations: 100 nM and 1000 nM (sheet 'Samples'), CATDS: 7.8286215558842895E-2",1330 nM
O=C(Nc1n[nH]c2nc(-c3ccccc3O)ccc12)C1CC1 [SB-711880],potency estimated from few doses,PHKG2,1550 nM
same,potency estimated from few doses,STK3; [1],483 nM
same,potency estimated from few doses,TNIK; [1],1150 nM
COc1cc[nH]c1/C=C1\C(=O)Nc2ccc([N+](=O)[O-])c(N3CC[C@@H](O)C3)c21 [RO0504985-000],potency estimated from few doses,"CDK17; compound concentrations: 100 nM and 1000 nM (sheet 'Samples'), CATDS: 2.9599513328136099E-2",2050 nM
O=C1N=C(NCCc2cccs2)S/C1=C\c1ccc2ncccc2c1 [RO4508348-000],potency estimated from few doses,ATM; CATDS: 0.23427621692245501,314 nM
Cl.Cl.NCC(NC(=O)c1cc(-c2ccnc3[nH]ccc23)cs1)c1ccccc1.NCC(NC(=O)c1cc(-c2ccnc3[nH]ccc23)cs1)c1ccccc1 (centres unmarked) [GSK1229959A],potency estimated from few doses,CSNK1A1; CATDS: 1.7292199039589701E-2,1760 nM
same,potency estimated from few doses,"PIK3CD; compound concentrations: 100 nM and 1000 nM (sheet 'Samples'), CATDS: 7.85579878499649E-2",13.2 nM
same,potency estimated from few doses,PRKX,21.6 nM
same,potency estimated from few doses,ROCK2,6.2 nM
COc1ccc(-n2cnc3c(N)ncnc32)cc1 [SKF-97236],potency estimated from few doses,"PIK3CD; compound concentrations: 100 nM and 1000 nM (sheet 'Samples'), CATDS: 0.374681686981787",222 nM
